The text below walks through data of PubChem BioAssay AID485341 (National Center for Advancing Translational Sciences (NCATS), 2010).

In all, about 330,000 compounds went through this assay and about 1,700 (0.52%) were called active. The sample holds actives, similar compounds and a random draw of the others, so the mix is not that of the screen. The call rests on the fitted dose curve; in most records, active means well fitted inhibition curve with a large enough effect; inconclusive means small, poorly fitted or top-dose-only effect; inactive means no such curve, though single readings can be large or run the other way.
Potency means the concentration at half of the fitted maximal effect.

The experiment deals with Beta-lactamase (Escherichia coli (strain K12)) (UniProt P00811). Kind of experiment: qHTS Inhibitors of AmpC Beta-Lactamase (assay without detergent). Further: nearly all actives have a fitted effect of over 20% in size. Particulars: AmpC nitrocefin hydrolysis, absorbance 480 nm, 0.0001% Triton; series mostly up to 57.1 µM; activity change, negative = inhibition: at the top concentration. The protocol: NIH Molecular Libraries Probe Production Network [MLPCN] NIH Chemical Genomics Center [NCGC] Assay Provider: Professor Brian Shoichet, UCSF Assay Overview: This aggregation profiling approach exploits the sensitivity of aggregate formation to detergent. Inhibition of b-lactamase is measured in the presence and absence of 0.01% Triton X-100. This particular assay had the prescence of 0.01% Triton X-100. See Pubchem assay "Promiscuous and Specific Inhibitors of AmpC Beta-Lactamase (assay without detergent)" for related screen. Compounds that inhibit only in the absence of detergent are considered likely promiscuous aggregators. A screen of 1,030 compounds was performed in Brian Shoichet's lab in 96-well format. AmpC activity was measured by following the absorbance at 480 nm. Nitrocefin is a chromogenic substrate: while nitrocefin is yellow (lmax 390 nm), the product of its hydrolysis is red (lmax 486 nm, 17,000 M-1). AmpC beta lactamase was provided by Shoichet Lab, UCSF.
Beta-lactamase (Escherichia coli (strain K12)), sequence (P00811 whole entry, looked up): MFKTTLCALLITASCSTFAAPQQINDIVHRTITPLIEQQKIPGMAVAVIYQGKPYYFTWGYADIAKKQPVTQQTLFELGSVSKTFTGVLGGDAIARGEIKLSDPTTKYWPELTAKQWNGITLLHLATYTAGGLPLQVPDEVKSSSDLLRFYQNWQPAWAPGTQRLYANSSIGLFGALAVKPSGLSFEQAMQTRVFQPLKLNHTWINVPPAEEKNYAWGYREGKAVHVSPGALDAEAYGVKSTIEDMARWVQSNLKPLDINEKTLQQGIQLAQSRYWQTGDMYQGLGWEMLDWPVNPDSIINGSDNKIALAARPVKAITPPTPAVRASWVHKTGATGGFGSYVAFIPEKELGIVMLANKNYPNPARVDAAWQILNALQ
Buffer: 20 mM phosphate buffer, pH 7.0 Triton X-100: No Detergent screen: 0.0001%, Detergent screen: 0.01%. Reagents/Controls: Buffer in columns 3 and 4 as negative control (no enzyme). 5.3 nM AmpC in columns 1, 2, 5-48. Titration of UCSF compound 9 control (from 10 mM, then 1:2) pin-transferred to column 2. Column 1 is neutral (100% activity). Assay Steps: Six uL of reagents were dispensed to 1536-well Greiner black clear bottom plates. Compounds and controls (23 nL) were transferred via Kalypsys PinTool. The plates were incubated for 15 min at room temperature, and then 2 uL of 800 uM solution of nitrocefin was added to start the reaction. The plates were immediately transferred to and read every 20 seconds for 4 min on ViewLux (Perkin-Elmer) High-throughput CCD imager using 480 nm absorbance protocol. During dispense, reagent bottles were kept submerged into 4 deg C water bath. Keywords: NIH Roadmap, MLSCN, MLI, MLSMR, qHTS, NCGC, AmpC Beta-Lactamase, Aggregation
`Cc1c(Cl)cccc1NC(=O)CC1SC(=NCC2CCCO2)NC1=O` (centres undefined): the “activity change, negative = inhibition” value was -26.1% (inactive).

Take `C=CCN(CC=C)S(=O)(=O)c1ccc(C(=O)Nc2nc3c(s2)CCc2ccccc2-3)cc1`: the Potency is 8.91 µM (active).

With `CC(C)(C)NC(=O)NC(=O)COC(=O)Cc1c(F)cccc1Cl`, the “activity change, negative = inhibition” value was -18% (inactive).

As to `CN(C)/N=C/c1cc(Cl)cc([N+](=O)[O-])c1O`, the “activity change, negative = inhibition” value was -14.3% (inactive).

As for `CC(=O)Nc1ccc(C(=O)OCC(=O)Nc2ccc([N+](=O)[O-])cc2C(F)(F)F)cc1`, the “activity change, negative = inhibition” value is -22.3% (inactive).

For `COc1ccc(C(=O)CC(=O)C(=O)Nc2cc([N+](=O)[O-])ccc2OC)cc1`, the “activity change, negative = inhibition” value was -18.2% (inactive).

As to `O=C1C(Cl)=C(N2CCOCC2)C(=O)N1c1ccccc1`, the “activity change, negative = inhibition” value was -18.7% (inactive).

As for `C=CCNCCCCOc1ccccc1`, the “activity change, negative = inhibition” value was 0.575% (inactive).

On to `O=C(NCc1ccccc1Cl)C(=O)NCC1CCCN1S(=O)(=O)c1cccs1` (centres undefined), for which the “activity change, negative = inhibition” value was 68% (inactive).

Turning to `CC(=O)Nc1ccc(S(=O)(=O)Nc2nc(-c3ccc(C(C)(C)C)cc3)cs2)cc1`, the Potency is 35.5 µM (active).

Take `Cc1cc(-c2nnc(CCC(=O)NC(c3ccccc3)c3ccccc3)o2)no1`: the “activity change, negative = inhibition” value is 13.8% (inactive).

With `O=C(NCc1ccc(Cl)cc1)C1CCN(S(=O)(=O)c2cccs2)CC1`, the “activity change, negative = inhibition” value is -18.9% (inactive).

Consider `Cc1cc2ncn(CCCCOc3ccccc3)c2cc1C`, for which the “activity change, negative = inhibition” value is 38.5% (inactive).

For `O=C(CSc1nnc2ccccn12)c1ccccc1`, the Potency is 44.7 µM (active).

As to `S=C(NCCC1=CCCCC1)Nc1ccccc1`, the “activity change, negative = inhibition” value is -29.9% (inactive).

`O=C1OC(NC(=O)c2ccccc2)C(N2CCOCC2)=C1Cl` (centres undefined): the “activity change, negative = inhibition” value was -19.8% (inactive).

As to `CCC(CC)C(=O)N1CC(=O)Nc2ccc(Br)cc2C1c1ccccc1` (centres undefined), the Potency is 0.891 µM (active).

On to `CCOC(=O)/C(=N\Nc1cc(Cl)ccc1Cl)N1CCN(C)CC1`, for which the “activity change, negative = inhibition” value is 142% (inactive).

As for `CC(OC(=O)CCCOc1ccccc1)C(=O)Nc1ccc(Cl)cn1` (centres undefined), the “activity change, negative = inhibition” value was -29.5% (inactive).

As for `O=C(O)CCCC(=O)Nc1ccc(Oc2cccc(C(F)(F)F)c2)nc1`, the “activity change, negative = inhibition” value was -13.8% (inactive).

As for `Cc1cc(=O)oc(C)c1C(=O)Nc1cnc2ccccc2c1`, the “activity change, negative = inhibition” value is -8.5% (inactive).

Turning to `CN(CCC1CCOCC1)C(=O)CC1C(=O)NCCN1Cc1cccc(F)c1` (centres undefined), the “activity change, negative = inhibition” value was -3.93% (inactive).

On to `Nc1cc(C(F)(F)F)ccc1N1CCOCC1`, for which the “activity change, negative = inhibition” value was -6.49% (inactive).

`Cc1ccccc1C(=O)O`: the “activity change, negative = inhibition” value is -15.1% (inactive).

On to `O=[N+]([O-])c1cc(Cl)cc(/C=N/NC(=S)Nc2cc(S(=O)(=O)N3CCOCC3)ccc2Cl)c1O`, for which the “activity change, negative = inhibition” value was -46.8% (inactive).

Turning to `CCN(CC(=O)Nc1ccc(Cl)c(S(=O)(=O)N(C)C)c1)Cc1nc2ccccc2c(=O)[nH]1`, the “activity change, negative = inhibition” value was -6.1% (inactive).

Consider `Cc1ccc(C(=O)Oc2coc(CSc3nnc(NC(=O)c4cccs4)s3)cc2=O)cc1C`, for which the Potency is 7.08 µM (active).

Take `CCOC(=O)N1CCC(NC(=O)Cn2cc3c(n2)CCCCC3)CC1`: the Potency was 35.5 µM (active).

For the compound `COc1ccc(C(=O)NCC2CCCN2S(=O)(=O)c2cccs2)cc1OC` (centres undefined), the “activity change, negative = inhibition” value was 2.01% (inactive).

Take `COc1ccccc1C(=O)Nc1ccc(C)c(S(=O)(=O)N2CCCCC2)c1`: the “activity change, negative = inhibition” value was -3.57% (inactive).

Take `CCOCCCNC(=O)c1ccc(CS(=O)(=O)c2cccc(C(F)(F)F)c2)o1`: the “activity change, negative = inhibition” value is 16.8% (inactive).

Consider `CSc1ccccc1NC(=O)c1cc(C2CC2)on1`, for which the “activity change, negative = inhibition” value is -8.82% (inactive).

For the compound `Clc1ccc(C2CC(c3cccs3)n3ncnc3N2)cc1Cl` (centres undefined), the Potency was 0.708 µM (active).

Turning to `O=C(Cn1nc(Cc2cccnc2)c2ccccc2c1=O)NCC1COc2ccccc2O1` (centres undefined), the “activity change, negative = inhibition” value was 9.49% (inactive).

On to `COC(=O)[C@]1(Cc2ccccc2)N[C@H](CN(C)S(=O)(=O)c2ccc(OC(F)(F)F)cc2)[C@@H]2C(=O)N(Cc3ccccc3)C(=O)[C@@H]21`, for which the “activity change, negative = inhibition” value is -12.4% (inactive).

On to `Cc1ccc(NC2=C(Cl)C(=O)OC2OC(=O)c2ccccc2C)cc1` (centres undefined), for which the Potency is 3.98 µM (active).

As for `Nn1c(Cc2cccc3ccccc23)nnc1SCC(=O)N1CC(=O)Nc2ccccc21`, the “activity change, negative = inhibition” value is 13.7% (inactive).

With `Cc1ccccc1C(=O)OC1OC(=O)C(Cl)=C1Nc1ccccc1` (centres undefined), the Potency is 6.31 µM (active).

As for `CC(C)Cn1c(CN(Cc2ccccc2)Cc2ccccc2)nc2c1c(=O)n(C)c(=O)n2C`, the Potency was 3.55 µM (active).

For the compound `CNC[C@H]1Oc2c(NC(=O)C3CCCCC3)cccc2C(=O)N([C@H](C)CO)C[C@@H]1C`, the “activity change, negative = inhibition” value is -6.12% (inactive).

On to `COc1ccccc1C1SCCN1C(=O)c1ccc([N+](=O)[O-])cc1` (centres undefined), for which the “activity change, negative = inhibition” value is -44.7% (inactive).

Regarding `CCCc1nc(SCC(=O)N2CCCC2)c2c(=O)n(C)c(=O)n(C)c2n1`, the “activity change, negative = inhibition” value is 49.1% (inactive).

For `Cc1cc2ccccc2n1CCC(=O)O`, the “activity change, negative = inhibition” value is 4.27% (inactive).

Take `CCOC(=O)C1C(c2ccc(O)cc2)NC(=O)NC1(O)C(F)(F)F` (centres undefined): the “activity change, negative = inhibition” value was 1.51% (inactive).

Consider `CSc1ccccc1NC(=O)C(C)N1C(=O)c2ccccc2S1(=O)=O` (centres undefined), for which the “activity change, negative = inhibition” value was -13.6% (inactive).

Take `CCN(CC)C(=O)C1CCC(C)(C(=O)O)C1(C)C` (centres undefined): the “activity change, negative = inhibition” value is -16.7% (inactive).

Take `CCC1Oc2ccccc2N(CC(=O)NCCCN2CCN(CC)CC2)C1=O` (centres undefined): the “activity change, negative = inhibition” value was 1.42% (inactive).

On to `COc1cccc(CNC(=O)C2CCN(S(=O)(=O)c3cccc4cccnc34)CC2)c1`, for which the “activity change, negative = inhibition” value is -3.22% (inactive).

As to `Cc1ccccc1C(=O)Nc1ccccc1NC(=O)c1ccccc1C`, the “activity change, negative = inhibition” value is -28.1% (inactive).
